Results reported in PubChem BioAssay (EPA / NIEHS).
Where “and” joins values, the source holds several entries; their conditions need not be identical. Identical values can stand only once. Results filed as inconclusive are left out. Some compounds were tested as several samples or in several runs, with calls that do not always agree. Calls of active or inactive are those of the source. How the source made its calls: active means hit-call score of the fitted dose curve at least 0.9, where 1 is the maximum; inconclusive means response in the unintended direction; inactive means score below 0.9.

Key:
[1] = ATG_M_06_XSP1: Attagene TRANS-FACTORIAL Multi-Species (XSP1) HepG2 Assay for M06 Transcription Factor (Internal Marker) (AID 2283790)
Method in brief: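 This background-control readout tracks M06 reporter mRNA, measured by RT-PCR and capillary electrophoresis. HepG2 cells transiently carrying the GAL4-UAS reporter panel were dosed for 24 h with 3 nM 6-alpha-fluorotestosterone added for partial AR stimulation; increases were scored relative to DMSO.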

[2] = ATG_M_61_XSP1: Attagene TRANS-FACTORIAL Multi-Species (XSP1) HepG2 Assay for M61 Transcription Factor (Internal Marker) (AID 2283797)
Method in brief: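 Background-control readout: reporter transcripts measured by RT-PCR and capillary electrophoresis 24 h after dosing transiently transfected HepG2 multi-reporter cells, with 3 nM 6-alpha-fluorotestosterone present. Fitted in the positive direction relative to DMSO.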

[3] = target: Peroxisome proliferator-activated receptor gamma (Homo sapiens) (UniProt P37231); assay: ATG_hPPARg_XSP1: Attagene TRANS-FACTORIAL Multi-Species (XSP1) HepG2 Assay for human Peroxisome Proliferator-activated Receptor gamma (PPARg) (AID 2283800)
Method in brief: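 Reporter mRNA induction, measured by RT-PCR with capillary electrophoresis 24 h after dosing, scored as gain over DMSO. Transfected HepG2 cells express exogenous NR-Gal4 chimeras driving GAL4-UAS reporters; medium includes 3 nM 6-alpha-fluorotestosterone.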

[4] = tested on: zebrafish Peroxisome Proliferator-activated Receptor gamma (PPARg), gene 557037; assay: ATG_zfPPARg_XSP1: Attagene TRANS-FACTORIAL Multi-Species (XSP1) HepG2 Assay for zebrafish Peroxisome Proliferator-activated Receptor gamma (PPARg) (AID 2283801)
Method in brief: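 Trans-activation readout of chimeric zebrafish PPARg–GAL4 in transiently transfected human HepG2 cells, 24 h chemical exposure (medium includes 3 nM 6-alpha-fluorotestosterone). Reporter transcripts measured by RT-PCR and capillary electrophoresis, fitted as gain over DMSO.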

[5] = target: mouse Peroxisome Proliferator-activated Receptor gamma (PPARg), Pparg (gene 19016) (UniProt P37238); assay: ATG_mPPARg_XSP1: Attagene TRANS-FACTORIAL Multi-Species (XSP1) HepG2 Assay for mouse Peroxisome Proliferator-activated Receptor gamma (PPARg) (AID 2283802)
Method in brief: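 Readout is reporter mRNA induction, measured by RT-PCR with 6-FAM labelling, HpaI digestion and capillary electrophoresis, 24 h post-dose relative to DMSO. Transient multi-reporter transfection of human HepG2 with mouse PPARg–GAL4 fusion; 3 nM 6-alpha-fluorotestosterone included.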

[6] = target: Nuclear receptor subfamily 1 group I member 2 (Mus musculus) (UniProt O54915); assay: ATG_mPXR_XSP1: Attagene TRANS-FACTORIAL Multi-Species (XSP1) HepG2 Assay for mouse Pregnane X Receptor (PXR) (AID 2283803)
Method in brief: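 Transiently transfected HepG2 cells expressing a receptor-Gal4 chimera drive a GAL4-UAS reporter; 3 nM 6-alpha-fluorotestosterone included. Reporter mRNA read 24 h post-dose by RT-PCR and capillary electrophoresis; gain of signal relative to DMSO.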

[7] = target: frog Thyroid hormone Receptor alpha (TRa), thra-a (gene 397942) (UniProt P15204); assay: ATG_frTRa_XSP1: Attagene TRANS-FACTORIAL Multi-Species (XSP1) HepG2 Assay for frog Thyroid hormone Receptor alpha (TRa) (AID 2283804)
Method in brief: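 Reporter transcript induction, measured by RT-PCR with 6-FAM labelling and capillary electrophoresis, 24 hr after dosing transiently transfected HepG2 cells expressing a frog TRa-GAL4 fusion; medium contained 3 nM 6-alpha-fluorotestosterone; increase over DMSO scored.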

[8] = tested on: turtle Thyroid Hormone Receptor, alpha (TRa), gene 101949057; assay: ATG_trTRa_XSP1: Attagene TRANS-FACTORIAL Multi-Species (XSP1) HepG2 Assay for turtle Thyroid Hormone Receptor, alpha (TRa) (AID 2283806)
Method in brief: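 After 24 h chemical exposure, reporter transcripts were measured by RT-PCR with fluorescent primer extension, HpaI digestion and capillary electrophoresis. Cells were transiently transfected HepG2 expressing exogenous NR-Gal4 chimeras; medium contained 3 nM 6-alpha-fluorotestosterone; fitted upward relative to DMSO.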

[9] = target: zebrafish Thyroid Hormone Receptor alpha (TRa), thraa (gene 30670) (UniProt Q98867); assay: ATG_zfTRa_XSP1: Attagene TRANS-FACTORIAL Multi-Species (XSP1) HepG2 Assay for zebrafish Thyroid Hormone Receptor alpha (TRa) (AID 2283807)
Method in brief: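 Reporter transcripts driven by a chimeric zebrafish TRa–Gal4 protein were measured by RT-PCR with fluorescent labelling and capillary electrophoresis. These came from transiently transfected HepG2 cells after 24 h chemical exposure, with 3 nM 6-alpha-fluorotestosterone added; baseline was DMSO.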

[10] = target: human Thyroid hormone Receptor beta (TRb), THRB (gene 7068) (UniProt P10828); assay: ATG_hTRb_XSP1: Attagene TRANS-FACTORIAL Multi-Species (XSP1) HepG2 Assay for human Thyroid hormone Receptor beta (TRb) (AID 2283808)
Method in brief: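 Readout is reporter mRNA induction measured by RT-PCR, fluorescent labelling and capillary electrophoresis, fitted upward relative to DMSO. Transiently transfected human HepG2 cells expressing NR-Gal4 chimeras were dosed for 24 h, medium containing 3 nM 6-alpha-fluorotestosterone.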

[11] = target: zebrafish Thyroid Hormone Receptor beta (TRb), thrb (gene 30607) (UniProt Q9PVE4); assay: ATG_zfTRb_XSP1: Attagene TRANS-FACTORIAL Multi-Species (XSP1) HepG2 Assay for zebrafish Thyroid Hormone Receptor beta (TRb) (AID 2283809)
Method in brief: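 HepG2 cells transiently transfected with multiplexed GAL4-UAS reporter units expressing chimeric zebrafish TRb–Gal4. Dosed 24 h with 3 nM 6-alpha-fluorotestosterone present; reporter mRNA measured by RT-PCR, HpaI digestion and capillary electrophoresis; gain of signal versus DMSO.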

[12] = ATG_M_06_XSP2: Attagene TRANS-FACTORIAL Multi-Species (XSP2) HepG2 Assay for M06 Transcription Factor (Internal Marker) (AID 2283811);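 further: hits are increases in signal above the DMSO baseline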
Method in brief: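 Cells of the human liver line HepG2 carried transfected reporter transcription units and were treated for 24 h. Induced reporter transcripts were detected by fluorescence after RT-PCR and capillary electrophoresis, with activity fitted in the gain direction against DMSO.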

[13] = tested on: turtle Estrogen Receptor (ERa), gene 101933533; assay: ATG_trERa_XSP2: Attagene TRANS-FACTORIAL Multi-Species (XSP2) HepG2 Assay for turtle Estrogen Receptor (ERa) (AID 2283812);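 further: actives raise reporter signal above DMSO so AC50 reflects agonist activity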
Method in brief: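 Readout is reporter mRNA quantified by RT-PCR with capillary electrophoresis after 24 h compound exposure, increase relative to DMSO. Uses transiently transfected human HepG2 liver cells carrying a chimeric turtle ERa-Gal4 receptor driving GAL4-UAS reporters.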

[14] = target: Estrogen receptor beta (Homo sapiens) (UniProt Q92731); assay: ATG_hERb_XSP2: Attagene TRANS-FACTORIAL Multi-Species (XSP2) HepG2 Assay for human Estrogen Receptor (ERb) (AID 2283813);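 further: actives raise reporter mRNA above DMSO so AC50 reflects agonist induction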
Method in brief: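 Transient TRANS reporter system in HepG2: after 24 h of chemical, RNA is reverse-transcribed, reporter cDNA amplified, FAM-labelled and sized by capillary electrophoresis. Induction of the human ERb-Gal4 reporter is measured relative to DMSO.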

[15] = target: GAL4 Transcription Factor (Internal Marker), GAL4 (gene 855828) (UniProt P04386); assay: ATG_GAL4_XSP2: Attagene TRANS-FACTORIAL Multi-Species (XSP2) HepG2 Assay for GAL4 Transcription Factor (Internal Marker) (AID 2283814);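 further: GAL4 reporter mRNA background control in MRTU transfected cells not a receptor target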
Method in brief: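 Background-control readout: gain-of-signal fitted against DMSO. After 24 h exposure of transfected HepG2 (MRTU, GAL4-UAS reporters; 3 nM 6-alpha-fluorotestosterone, 1.5 nM norgestrel present), transcripts quantified by RT-PCR and capillary electrophoresis fluorescence.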

[16] = ATG_M_32_XSP1: Attagene TRANS-FACTORIAL Multi-Species (XSP1) HepG2 Assay for M32 Transcription Factor (Internal Marker) (AID 2283799)
Method in brief: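 Reporter transcripts from the M32 internal-control unit measured by RT-PCR, FAM labelling, HpaI digestion and capillary electrophoresis after 24 h compound exposure of transfected HepG2, 3 nM 6-alpha-fluorotestosterone included; DMSO baseline, positive-direction fit.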

[17] = ATG_XTT_Cytotoxicity_XSP1: Cytotoxicity Assessment in the Attagene TRANS-FACTORIAL Multi-Species (XSP1) HepG2 Assay (AID 2283810)
Method in brief: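 XTT viability readout taken at 24 hours post-dosing in HepG2 liver cells co-treated with 3 nM 6-alpha-fluorotestosterone. Signal loss relative to DMSO controls reflects cytotoxicity.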

[18] = target: human Thyroid hormone Receptor alpha (TRa), THRA (gene 7067) (UniProt P10827); assay: ATG_hTRa_XSP1: Attagene TRANS-FACTORIAL Multi-Species (XSP1) HepG2 Assay for human Thyroid hormone Receptor alpha (TRa) (AID 2283805)
Method in brief: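 Reporter transcripts from the human TRa-Gal4 TRANS unit quantified by RT-PCR, fluorescent labeling and capillary electrophoresis after 24 hours of chemical exposure in transfected HepG2 cells; medium contains 3 nM 6-alpha-fluorotestosterone. Positive direction fit against DMSO.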

[19] = ATG_M_19_XSP1: Attagene TRANS-FACTORIAL Multi-Species (XSP1) HepG2 Assay for M19 Transcription Factor (Internal Marker) (AID 2283798)
Method in brief: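 Readout is reporter mRNA induction quantified via RT-PCR, 6-FAM labeling, HpaI digestion and capillary electrophoresis, fitted in the positive direction versus DMSO baseline. Transfected HepG2 cells exposed 24 h, medium including 3 nM 6-alpha-fluorotestosterone.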

[20] = tested on: turtle Androgen Receptor (AR), gene 101947425; assay: ATG_trAR_XSP2: Attagene TRANS-FACTORIAL Multi-Species (XSP2) HepG2 Assay for turtle Androgen Receptor (AR) (AID 2283815)
Method in brief: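 Reporter transcripts were quantified via RT-PCR and capillary electrophoresis and fitted upward against DMSO. Transiently transfected human HepG2 cells carrying NR-Gal4 chimeras were exposed 24 h, with 3 nM 6-alpha-fluorotestosterone plus 1.5 nM norgestrel added.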

Measured: AC50

GAL4 Transcription Factor (Internal Marker), GAL4 (gene 855828), sequence (P04386 whole entry, looked up, the tested form may be a part): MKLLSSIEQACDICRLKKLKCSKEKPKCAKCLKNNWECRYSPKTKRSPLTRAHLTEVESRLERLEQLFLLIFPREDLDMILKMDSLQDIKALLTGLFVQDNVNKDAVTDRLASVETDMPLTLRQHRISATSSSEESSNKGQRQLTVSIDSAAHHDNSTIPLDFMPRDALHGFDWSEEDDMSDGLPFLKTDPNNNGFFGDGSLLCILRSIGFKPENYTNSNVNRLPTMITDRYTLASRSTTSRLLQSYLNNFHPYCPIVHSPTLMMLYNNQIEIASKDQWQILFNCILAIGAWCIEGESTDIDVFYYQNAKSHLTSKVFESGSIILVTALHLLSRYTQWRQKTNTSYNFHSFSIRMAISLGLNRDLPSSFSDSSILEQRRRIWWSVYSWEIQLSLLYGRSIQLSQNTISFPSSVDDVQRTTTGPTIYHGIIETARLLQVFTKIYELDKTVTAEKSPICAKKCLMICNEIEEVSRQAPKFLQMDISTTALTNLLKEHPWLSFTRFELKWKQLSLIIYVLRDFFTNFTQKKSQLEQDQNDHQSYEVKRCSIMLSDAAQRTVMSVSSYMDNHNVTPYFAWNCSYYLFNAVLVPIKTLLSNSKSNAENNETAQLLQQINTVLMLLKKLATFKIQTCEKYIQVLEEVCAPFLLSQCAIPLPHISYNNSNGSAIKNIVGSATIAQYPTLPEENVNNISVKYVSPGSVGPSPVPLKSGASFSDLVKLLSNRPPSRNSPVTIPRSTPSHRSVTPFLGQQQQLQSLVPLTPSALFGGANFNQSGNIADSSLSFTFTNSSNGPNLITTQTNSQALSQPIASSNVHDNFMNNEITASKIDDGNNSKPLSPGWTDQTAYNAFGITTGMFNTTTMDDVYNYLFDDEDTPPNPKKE
human Thyroid hormone Receptor alpha (TRa), THRA (gene 7067), sequence (P10827 whole entry, looked up, the tested form may be a part): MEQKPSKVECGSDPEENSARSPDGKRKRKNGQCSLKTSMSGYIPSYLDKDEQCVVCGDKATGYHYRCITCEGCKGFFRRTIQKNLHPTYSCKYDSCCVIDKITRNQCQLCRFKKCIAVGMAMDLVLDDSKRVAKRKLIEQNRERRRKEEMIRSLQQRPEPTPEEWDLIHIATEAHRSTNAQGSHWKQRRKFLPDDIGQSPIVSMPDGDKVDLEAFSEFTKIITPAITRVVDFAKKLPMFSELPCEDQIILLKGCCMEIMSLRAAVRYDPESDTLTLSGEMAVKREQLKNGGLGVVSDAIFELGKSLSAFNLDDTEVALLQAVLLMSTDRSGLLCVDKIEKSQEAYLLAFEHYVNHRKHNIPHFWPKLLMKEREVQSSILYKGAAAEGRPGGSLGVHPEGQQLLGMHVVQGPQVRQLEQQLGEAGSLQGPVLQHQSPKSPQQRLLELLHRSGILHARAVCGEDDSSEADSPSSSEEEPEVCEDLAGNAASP
zebrafish Thyroid Hormone Receptor alpha (TRa), thraa (gene 30670), sequence (Q98867 whole entry, looked up, the tested form may be a part): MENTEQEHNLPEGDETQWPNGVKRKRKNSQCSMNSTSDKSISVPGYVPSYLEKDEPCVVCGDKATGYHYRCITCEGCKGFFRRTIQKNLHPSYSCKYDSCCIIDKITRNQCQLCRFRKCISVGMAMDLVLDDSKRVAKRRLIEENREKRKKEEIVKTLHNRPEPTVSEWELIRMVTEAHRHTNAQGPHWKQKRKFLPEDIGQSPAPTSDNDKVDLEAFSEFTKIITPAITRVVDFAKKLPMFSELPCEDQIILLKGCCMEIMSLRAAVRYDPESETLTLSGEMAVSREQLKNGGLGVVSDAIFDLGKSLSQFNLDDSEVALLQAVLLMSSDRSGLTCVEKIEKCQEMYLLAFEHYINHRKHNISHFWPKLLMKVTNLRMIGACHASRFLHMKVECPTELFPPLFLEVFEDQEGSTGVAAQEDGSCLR
mouse Peroxisome Proliferator-activated Receptor gamma (PPARg), Pparg (gene 19016), sequence (P37238 whole entry, looked up, the tested form may be a part): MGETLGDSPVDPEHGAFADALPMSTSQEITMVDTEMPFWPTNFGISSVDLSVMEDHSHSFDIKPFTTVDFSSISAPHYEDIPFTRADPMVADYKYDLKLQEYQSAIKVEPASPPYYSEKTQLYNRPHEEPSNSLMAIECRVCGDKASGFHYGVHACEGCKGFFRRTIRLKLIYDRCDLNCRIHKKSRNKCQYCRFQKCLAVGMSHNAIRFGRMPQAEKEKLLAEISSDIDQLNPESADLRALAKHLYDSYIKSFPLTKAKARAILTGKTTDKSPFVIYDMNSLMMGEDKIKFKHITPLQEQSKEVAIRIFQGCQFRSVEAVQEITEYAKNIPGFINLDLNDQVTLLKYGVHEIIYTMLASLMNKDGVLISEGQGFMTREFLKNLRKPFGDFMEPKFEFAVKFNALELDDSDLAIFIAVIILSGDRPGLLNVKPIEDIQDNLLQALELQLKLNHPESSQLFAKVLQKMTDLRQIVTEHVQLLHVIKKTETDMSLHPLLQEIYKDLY
frog Thyroid hormone Receptor alpha (TRa), thra-a (gene 397942), sequence (P15204 whole entry, looked up, the tested form may be a part): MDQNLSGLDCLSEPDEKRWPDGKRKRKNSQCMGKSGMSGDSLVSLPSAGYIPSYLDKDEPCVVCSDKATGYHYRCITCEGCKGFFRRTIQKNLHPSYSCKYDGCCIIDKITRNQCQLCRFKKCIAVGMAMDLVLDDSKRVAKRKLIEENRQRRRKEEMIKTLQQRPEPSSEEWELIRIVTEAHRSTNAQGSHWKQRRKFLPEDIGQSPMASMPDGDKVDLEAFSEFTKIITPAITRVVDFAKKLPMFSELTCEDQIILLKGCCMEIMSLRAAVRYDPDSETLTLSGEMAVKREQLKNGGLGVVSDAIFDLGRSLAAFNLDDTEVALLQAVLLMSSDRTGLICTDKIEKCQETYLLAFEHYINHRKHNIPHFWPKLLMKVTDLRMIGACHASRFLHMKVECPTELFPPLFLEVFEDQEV
human Thyroid hormone Receptor beta (TRb), THRB (gene 7068), sequence (P10828 whole entry, looked up, the tested form may be a part): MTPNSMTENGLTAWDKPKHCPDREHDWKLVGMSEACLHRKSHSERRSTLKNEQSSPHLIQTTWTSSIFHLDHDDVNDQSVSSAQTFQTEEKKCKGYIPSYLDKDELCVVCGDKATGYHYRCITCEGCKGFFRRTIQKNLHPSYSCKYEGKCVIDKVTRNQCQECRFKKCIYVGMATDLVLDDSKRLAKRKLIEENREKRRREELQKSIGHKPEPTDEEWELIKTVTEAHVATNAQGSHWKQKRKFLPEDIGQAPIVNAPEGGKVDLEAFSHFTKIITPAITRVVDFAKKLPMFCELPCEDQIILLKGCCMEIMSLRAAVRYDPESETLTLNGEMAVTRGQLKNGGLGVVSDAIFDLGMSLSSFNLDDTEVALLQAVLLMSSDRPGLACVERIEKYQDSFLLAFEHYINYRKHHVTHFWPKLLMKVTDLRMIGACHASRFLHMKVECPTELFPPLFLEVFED
Nuclear receptor subfamily 1 group I member 2 (Mus musculus), sequence (O54915 whole entry, looked up, the tested form may be a part): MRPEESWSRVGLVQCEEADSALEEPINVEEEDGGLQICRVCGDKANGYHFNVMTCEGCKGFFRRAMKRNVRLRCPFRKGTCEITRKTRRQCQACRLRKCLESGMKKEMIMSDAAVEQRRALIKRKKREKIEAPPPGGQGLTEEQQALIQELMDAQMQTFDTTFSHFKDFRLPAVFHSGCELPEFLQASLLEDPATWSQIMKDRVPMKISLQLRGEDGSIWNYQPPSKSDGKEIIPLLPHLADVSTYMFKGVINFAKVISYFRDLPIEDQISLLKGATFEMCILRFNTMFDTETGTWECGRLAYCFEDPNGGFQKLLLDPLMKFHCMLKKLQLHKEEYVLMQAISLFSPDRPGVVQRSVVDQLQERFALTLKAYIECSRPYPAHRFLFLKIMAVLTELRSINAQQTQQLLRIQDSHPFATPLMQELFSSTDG
Peroxisome proliferator-activated receptor gamma (Homo sapiens), sequence (P37231 whole entry, looked up, the tested form may be a part): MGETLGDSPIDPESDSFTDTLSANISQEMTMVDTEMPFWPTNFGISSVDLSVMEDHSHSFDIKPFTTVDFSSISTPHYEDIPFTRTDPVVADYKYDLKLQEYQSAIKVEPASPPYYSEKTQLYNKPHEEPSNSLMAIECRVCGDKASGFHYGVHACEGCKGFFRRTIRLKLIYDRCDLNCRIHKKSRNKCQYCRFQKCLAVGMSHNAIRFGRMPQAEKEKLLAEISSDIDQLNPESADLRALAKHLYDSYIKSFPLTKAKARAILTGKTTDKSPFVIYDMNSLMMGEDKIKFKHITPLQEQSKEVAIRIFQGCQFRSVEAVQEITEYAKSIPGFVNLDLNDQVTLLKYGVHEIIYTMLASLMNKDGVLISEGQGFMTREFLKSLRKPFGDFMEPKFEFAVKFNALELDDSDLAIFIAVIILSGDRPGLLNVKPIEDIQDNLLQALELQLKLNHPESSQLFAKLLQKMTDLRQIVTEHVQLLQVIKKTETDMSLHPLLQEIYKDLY
zebrafish Thyroid Hormone Receptor beta (TRb), thrb (gene 30607), sequence (Q9PVE4 whole entry, looked up, the tested form may be a part): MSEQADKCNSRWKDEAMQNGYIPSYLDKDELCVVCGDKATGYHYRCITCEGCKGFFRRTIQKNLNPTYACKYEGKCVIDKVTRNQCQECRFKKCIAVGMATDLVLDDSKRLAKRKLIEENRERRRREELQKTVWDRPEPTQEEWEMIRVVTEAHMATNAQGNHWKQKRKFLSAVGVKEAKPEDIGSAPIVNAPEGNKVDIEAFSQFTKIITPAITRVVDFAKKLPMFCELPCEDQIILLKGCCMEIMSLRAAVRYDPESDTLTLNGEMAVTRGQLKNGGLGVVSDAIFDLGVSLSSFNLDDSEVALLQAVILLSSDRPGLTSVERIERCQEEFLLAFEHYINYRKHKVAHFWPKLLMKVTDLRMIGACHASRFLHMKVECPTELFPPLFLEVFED

Oc1ccc(C(c2ccc(O)cc2)C(Cl)(Cl)Cl)cc1
not listed: [16] | [17] | [18] | [19] | [20]
inactive: all other assays above

C=CCOC(Cn1ccnc1)c1ccc(Cl)cc1Cl (stereo unspecified)
active: [3] 100 µM | [5] 9.81 µM | [6] 0.948 µM
not listed: [8] | [11] | [18] | [19] | [20]
inactive: all other assays above

CC(=O)S[C@@H]1CC2=CC(=O)CC[C@]2(C)[C@H]2CC[C@@]3(C)[C@@H](CC[C@@]34CCC(=O)O4)[C@H]12
active: [6] 0.411 µM
not listed: [8] | [16] | [17] | [19] | [20]
inactive: all other assays above

O=C(c1ccc(O)cc1O)c1ccc(O)cc1O
active: [13] 2.86 µM | [14] 1.32 µM
not listed: [4] | [6] | [8] | [15] | [16] | [19] | [20]
inactive: all other assays above

CSC(=O)c1cccc2nnsc12
inactive: [12] | [13] | [15]

CCCCC(CC)COC(=O)c1ccccc1C(=O)O (stereo unspecified)
inactive: [1] | [2] | [19] | [16] | [8] | [9] | [11] | [12] | [14]
active: [4] 64.2 µM | [5] 13.2 µM | [6] 3.95 µM | [13] 27.1 µM

CN(C)C(=O)Nc1ccc(Cl)c(Cl)c1
active: [13] 25.1 µM and 18 µM
inactive: [12]

CC(C)(c1ccc(O)cc1)c1ccc(O)cc1
inactive: [1] | [2] | [5] | [6] | [7] | [18] | [8] | [9] | [11] | [12]
active: [13] 0.189 µM

C#C[C@]1(O)CC[C@H]2[C@@H]3CCC4=CC(=O)CC[C@@H]4[C@H]3CC[C@@]21CC
active: [13] 0.522 µM
inactive: [7] | [8] | [9] | [10] | [11] | [12] | [13] | [15] | [20]

CC1(C)C(C=C(Cl)Cl)C1C(=O)OCc1cccc(Oc2ccccc2)c1 (stereo unspecified)
active: [6] 1.73 µM | [13] 42.3 µM
inactive: [19] | [4] | [7] | [8] | [9] | [15] | [20]

CCN(Cc1c(F)cccc1Cl)c1c([N+](=O)[O-])cc(C(F)(F)F)cc1[N+](=O)[O-]
inactive: [13] | [14] | [20]
active: [13] 2.15 µM

CC(C)CCCCCCc1ccc(O)cc1
inactive: [1] | [2] | [3] | [4] | [6] | [8] | [11] | [12] | [14]
active: [5] 15.9 µM | [13] 0.989 µM

CCCCC(CC)CN1C(=O)C2C3C=CC(C3)C2C1=O (stereo unspecified)
inactive: [19] | [16] | [4] | [11] | [17] | [13] | [14] | [15]
active: [3] 15.5 µM | [5] 27.7 µM | [6] 0.845 µM

N[C@@H](Cc1cc(I)c(Oc2ccc(O)c(I)c2)c(I)c1)C(=O)O
active: [13] 359 nM and 3.85 µM
inactive: [12] | [15] | [20]
